Experimental data from PubChem BioAssay (Tox21).
Several values for one entry are separate records, joined by “and”; a condition that tells them apart may be missing. Equal values may be shown once. Records with an inconclusive call do not appear. Activity calls are given as the source filed them. Calls come from the whole dose curve; as a rule, active = well fitted curve in the direction sought with a large enough effect in the repeat runs; inconclusive = weak or mixed curves; inactive = no such curve, though single readings can be large; an effect the other way counts as inactive or inconclusive.

Columns and labels:
[1] = A CellTox Green Cytotoxicity Assay to monitor cytotoxicity in HEK293 cells - 40 hour (AID 1224871); note: nearly all actives have a fitted effect of over 45% in size
Outline: (§1)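 Real-time, in one plate: 600 HEK293 cells/well with dead-cell DNA dye, pinned compound after 5 h, 37 C incubation over 40 h; viable cells give no appreciable fluorescence.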

[2] = qHTS RealTime-Glo MT Cell Viability Assay in HEK293 cells - 16 hour (AID 1224872); note: top concentration of the series differs between compounds; nearly all actives have a fitted effect of over 50% in size
Outline: (§2)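 Assay medium contained NanoLuc luciferase plus cell-permeant prosubstrate, added with HEK293 cells at 600 cells/well. After 5 h at 37 C/5% CO2 compounds were added; plates stayed at 37 C for 40 h with serial luminescence reads.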

[3] = qHTS RealTime-Glo MT Cell Viability Assay in HepG2 cells - 8 hour (AID 1224873); note: nearly all actives have a fitted effect of over 55% in size
Outline: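 Real-time viability: cells seeded at 600 per well together with NanoLuc and cell-permeant prosubstrate, compounds added after 5 h incubation. Luminescence tracked at 0, 8, 16, 24, 32 and 40 h of exposure.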

[4] = qHTS RealTime-Glo MT Cell Viability Assay in HEK293 cells - 40 hour (AID 1224874); conditions: RealTime-Glo luminescence; max response: hits give low values; note: nearly all actives have a fitted effect of over 50% in size
Outline: (§3)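 Kinetic, non-lysing viability readout. Seed HEK293 (600/well) with reagent, incubate 5 h at 37 C/5% CO2, pin 23 nL compound in DMSO, incubate at 37 C, read luminescence at 0, 8, 16, 24, 32, 40 h.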

[5] = A CellTox Green Cytotoxicity Assay to monitor cytotoxicity in HEK293 cells - 24 hour (AID 1224875); note: series mostly up to about 77 µM; nearly all actives have a fitted effect of over 45% in size
Outline: as §1

[6] = A CellTox Green Cytotoxicity Assay to monitor cytotoxicity in HepG2 cells - 16 hour (AID 1224876); note: nearly all actives have a fitted effect of over 45% in size
Outline: (§4)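 Cytotoxicity was tracked as dead-cell DNA fluorescence in HepG2 cells treated with test compounds at 37 C; each time-point value comes from one kinetic series spanning 0, 8, 16, 24, 32 and 40 h.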

[7] = qHTS RealTime-Glo MT Cell Viability Assay in HepG2 cells - 32 hour (AID 1224877); note: nearly all actives have a fitted effect of over 55% in size
Outline: (§5)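 qHTS, HepG2, 600 cells/well, RealTime-Glo (NanoLuc + prosubstrate) added with cells; 5 h preincubation; DMSO compound addition; 37 C; luminescence at 0/8/16/24/32/40 h.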

[8] = A CellTox Green Cytotoxicity Assay to monitor cytotoxicity in HepG2 cells - 24 hour (AID 1224878); note: nearly all actives have a fitted effect of over 45% in size
Outline: as §4

[9] = A CellTox Green Cytotoxicity Assay to monitor cytotoxicity in HepG2 cells - 40 hour (AID 1224879); note: nearly all actives have a fitted effect of over 40% in size
Outline: as §4

[10] = qHTS RealTime-Glo MT Cell Viability Assay in HEK293 cells - 0 hour (AID 1224880)
Outline: as §3

[11] = A CellTox Green Cytotoxicity Assay to monitor cytotoxicity in HEK293 cells - 32 hour (AID 1224881); note: nearly all actives have a fitted effect of over 40% in size
Outline: as §1

[12] = A CellTox Green Cytotoxicity Assay to monitor cytotoxicity in HepG2 cells - 0 hour (AID 1224882); note: nearly all actives have a fitted effect of over 35% in size
Outline: as §4

[13] = A CellTox Green Cytotoxicity Assay to monitor cytotoxicity in HepG2 cells - 32 hour (AID 1224883); note: nearly all actives have a fitted effect of over 50% in size
Outline: as §4

[14] = A CellTox Green Cytotoxicity Assay to monitor cytotoxicity in HEK293 cells - 8 hour (AID 1224884); note: nearly all actives have a fitted effect of over 35% in size
Outline: as §1

[15] = qHTS RealTime-Glo MT Cell Viability Assay in HepG2 cells - 16 hour (AID 1224885); note: nearly all actives have a fitted effect of over 50% in size
Outline: as §5

[16] = qHTS RealTime-Glo MT Cell Viability Assay in HEK293 cells - 24 hour (AID 1224886)
Outline: as §2

[17] = qHTS RealTime-Glo MT Cell Viability Assay in HEK293 cells - 8 hour (AID 1224887)
Outline: as §3

[18] = A CellTox Green Cytotoxicity Assay to monitor cytotoxicity in HEK293 cells - 16 hour (AID 1224888); note: nearly all actives have a fitted effect of over 35% in size
Outline: as §1

[19] = qHTS RealTime-Glo MT Cell Viability Assay in HepG2 cells - 0 hour (AID 1224889); note: nearly all actives have a fitted effect of over 50% in size
Outline: as §5

[20] = A CellTox Green Cytotoxicity Assay to monitor cytotoxicity in HepG2 cells - 8 hour (AID 1224890); note: nearly all actives have a fitted effect of over 45% in size
Outline: as §4
% is set by controls: 0 for no effect and ±100 for the full control effect.

Cc1ccc(C)c(S(=O)(=O)O)c1
inactive: Potency [1] | Potency [2] | Potency [3] | max response [4] 6.87% and -2.89% | Potency [5] | Potency [6] | Potency [7] | Potency [8] | Potency [9] | Potency [10] | Potency [11] | Potency [12] | Potency [13] | Potency [14] | Potency [15] | Potency [16] | Potency [17] | Potency [18] | Potency [19] | Potency [20]

COC(=O)CCCCC(=O)OC
inactive: Potency [1] | Potency [2] | Potency [3] | max response [4] 6.2% and 1.04% | Potency [5] | Potency [6] | Potency [7] | Potency [8] | Potency [9] | Potency [10] | Potency [11] | Potency [12] | Potency [13] | Potency [14] | Potency [15] | Potency [16] | Potency [17] | Potency [18] | Potency [19] | Potency [20]

CCCCCCCCCCCC(=O)N(C)CC(=O)O
inactive: cytotoxicity increase [1] 3.46% [at 6.97 µM] | Potency [2] | Potency [3] | max response [4] 1.1% and -15.4% | Potency [5] | Potency [6] | Potency [7] | Potency [8] | cytotoxicity increase [9] 1.38% [at 6.97 µM] | Potency [10] | cytotoxicity increase [11] 0.815% [at 6.97 µM] | Potency [12] | cytotoxicity increase [13] 2.96% [at 6.97 µM] | Potency [14] | Potency [15] | Potency [16] | Potency [17] | Potency [18] | Potency [19] | Potency [20]

CCCCCCCCCCCCCC(=O)O
inactive: Potency [1] | Potency [2] | Potency [3] | max response [4] -22.5% and -9.69% | Potency [5] | Potency [6] | Potency [7] | Potency [8] | Potency [9] | Potency [10] | Potency [11] | Potency [12] | Potency [13] | Potency [14] | Potency [15] | Potency [16] | Potency [17] | Potency [18] | Potency [19] | Potency [20]

Cc1ncc(CO)c(CO)c1O
inactive: Potency [1] | Potency [2] | Potency [3] | max response [4] 6.27% and -1.31% and 5.41% | Potency [5] | Potency [6] | Potency [7] | Potency [8] | Potency [9] | Potency [10] | Potency [11] | Potency [12] | Potency [13] | Potency [14] | Potency [15] | Potency [16] | Potency [17] | Potency [18] | Potency [19] | Potency [20]

CCCCCCCCC(=O)O
inactive: Potency [1] | Potency [2] | Potency [3] | max response [4] 1.64% and 2.96% | Potency [5] | Potency [6] | Potency [7] | Potency [8] | Potency [9] | Potency [10] | Potency [11] | Potency [12] | Potency [13] | Potency [14] | Potency [15] | Potency [16] | Potency [17] | Potency [18] | Potency [19] | Potency [20]
